An excerpt weighted towards active compounds, which were near 7.4% of everything screened.
FLuc modulator = inhibits or activates purified firefly luciferase, miR-21 counter-screen. Potency, µM (highest dose often 57.5 µM), inactives show at the top dose activity change, negative = inhibition, actives largely listed as inhibitors. P08659. purified FLuc, Km substrates, luminescence inhibition. 360,000 tested, 6.9% active. AID 588342;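 also: plate controls were vehicle for no effect and reference inhibitor for full effect; nearly all actives have a fitted effect of over 55% in size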
Target sequence (P08659 whole entry, looked up): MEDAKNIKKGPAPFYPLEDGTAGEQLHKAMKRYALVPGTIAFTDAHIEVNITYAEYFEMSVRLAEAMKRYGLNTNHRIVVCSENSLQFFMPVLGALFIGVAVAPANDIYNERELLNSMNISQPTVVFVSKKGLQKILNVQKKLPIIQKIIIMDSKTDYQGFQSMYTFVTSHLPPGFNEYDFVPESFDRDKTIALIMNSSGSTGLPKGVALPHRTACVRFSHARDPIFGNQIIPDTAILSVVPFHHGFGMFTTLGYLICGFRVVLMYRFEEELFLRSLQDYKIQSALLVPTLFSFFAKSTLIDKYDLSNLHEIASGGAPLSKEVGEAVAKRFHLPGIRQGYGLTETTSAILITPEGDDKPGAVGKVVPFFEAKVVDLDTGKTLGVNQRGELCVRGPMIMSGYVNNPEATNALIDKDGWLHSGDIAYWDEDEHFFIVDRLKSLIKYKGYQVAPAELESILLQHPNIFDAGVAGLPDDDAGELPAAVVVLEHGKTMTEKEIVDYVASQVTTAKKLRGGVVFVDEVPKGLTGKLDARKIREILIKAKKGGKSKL
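Biochemical qHTS of compounds, final roughly 60 µM downward over six points, against 10 nM purified firefly luciferase using Km concentrations of substrates (10 uM D-luciferin, 10 uM ATP) in Tris acetate pH 7.5 buffer; luminescence output.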
Rab9 prom act = activates the Rab9 promoter | Huh7 Rab9 promoter-luciferase reporter, luminescence, 24 h | AID 485297 | 320,000 tested, 2.8% active | Potency, µM (series often up to 9.22 µM), for inactives: at the highest dose activation, negative = inhibition, most hits filed as activators; also: % of control where 0% means no effect; nearly all actives have a fitted effect of over 60% in size
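Measured in stably transfected Huh7 cells bearing a Rab9 promoter–luciferase construct: 24 h compound treatment at 37 °C, followed by luminescence detection.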
NPC1 prom act = NPC1 promoter activation; 320,000 tested, 2.4% active; Potency, µM (doses to about 9.22 µM), without a hit: at the highest dose activation, actives largely listed as activators; AID 485313; Huh7 NPC1 promoter luciferase reporter, 24 h; also: % of control where 0% means no effect; nearly all actives have a fitted effect of over 60% in size
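Luciferase expression driven by the NPC1 promoter was measured in stably transfected Huh7 cells after a 24 h compound incubation, using a luciferase reagent and a luminescence read.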
ELG1 genotox = genotoxicity induction in ELG1-luciferase HEK293T cells | HEK293T ELG1-luciferase reporter, luminescence, 16 h | Potency, µM (doses to about 46 µM), without a hit: at the highest dose activity change, positive = activation, usual class: activators | 330,000 tested, 1.3% active | AID 504466; also: % of control where 0% means no effect; nearly all actives have a fitted effect of over 60% in size
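Genotoxicity was scored as increased ELG1-luciferase reporter signal, measured by ONE-Glo luminescence (30 min, room temperature). Compound or vehicle exposure of the HEK293T reporter cells lasted 16 hr at 37°C.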
SMN2 splice up = enhancers of SMN2 splice variant expression. Potency, µM (doses to about 46.1 µM), inactives show at the highest dose activity change, positive = activation, hits mostly activators. HEK293 SMN2-luciferase splicing reporter, luminescence, 30-36 h. 210,000 tested, 2.8% active; also: % of control where 0% means no effect; nearly all actives have a fitted effect of over 55% in size
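HEK293 cells carry an SMN2 minigene-luciferase reporter in which exon 7 inclusion puts luciferase in frame. Cells were seeded at 2000 cells/well, attached for 10-12 hours, then exposed to compounds for 30-36 hours at 37C before ONE-Glo luminescence.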
* marks the source's active call; other numbers are inactive results; ? = inconclusive; . = not tested or not shown; [ ] = dose if it differs, or a comment. Calls follow the shape of the dose curve; as a rule, active = well fitted curve in the direction sought with a large enough effect; inconclusive = small, poorly fitted or top-dose-only effect, or another doubt; inactive = no such curve, though single readings can be large; an effect the other way counts as inactive or inconclusive. Potency is read from the fitted curve at half-maximal effect.

SMILES	FLuc modulator	Rab9 prom act	NPC1 prom act	ELG1 genotox	SMN2 splice up
COc1ccc(-c2nc(SCC(=O)N(CC(C)C)c3c(N)n(Cc4ccccc4)c(=O)[nH]c3=O)n[nH]2)cc1	1.9µM*	-1.4%	8.8%	-1.9%	.
CC(C)NC(=O)c1cc2ccccc2o1	-7.6%	-0.3%	-2.4%	-1.6%	1.1%
Cc1ccc(SCCC(=O)N2CCC(C)CC2)cc1	13.5µM*	3.55µM*	4.47µM*	?	?
CCOC(=O)c1[nH]c2ccc(OC)cc2c1NC(C)=O	-6.8%	-10.7%	5.7%	-1.2%	-2.7%
CC(C)(C)C1CCc2c(sc3nc(SCC(=O)O)nc(N)c23)C1 (configuration not stated)	2.39µM*	10.9%	17.7%	?	.
C[C@H](NC(=O)c1ccco1)C(=O)NNC(=O)c1ccc(F)cc1	.	.	.	0.1%	.
N/C(=N\OC(=O)Cc1ccc(Cl)cc1)c1cccnc1	?	-3.7%	0.1%	1.5%	-19.5%
CCOc1ccc(-c2nnc(SCc3nnc(-c4ccccc4)o3)n2-c2ccccc2F)cc1	26.9µM*	11.8%	10.9%	3.2%	-19.6%
CCOCC(=O)Nc1c(C(=O)Nc2ccccc2OC)oc2ccccc12	-17.8%	?	29.5%	10.1%	-11.1%
Nc1c(C(=O)Nc2ccc(Cl)cc2)oc2ccccc12	2.69µM*	2.51µM*	1.41µM*	2.31µM*	23.7%
O=C(NC12CC3CC(CC(C3)C1)C2)c1ccc(-c2ccc(Br)cc2)o1	4.78µM*	?	?	?	15.8µM*
O=C(NCCc1ccc(Cl)cc1)c1ccc(=O)[nH]c1	-1.5%	4.8%	2.9%	-1.1%	.
CCOc1ccc(CNC(=O)CN2C(=O)C3CCCCN3c3ccc(C(=O)N4CCCC4)cc32)cc1 (configuration not stated)	5.2%	.	.	.	.
Cc1ccc(N=Nc2ccc(N)cc2C)c(S(N)(=O)=O)c1	10.7µM*	2.82µM*	?	?	3.4%[9.22 µM]
N/C(=N\OC(=O)COc1ccc2ccccc2c1)c1ccncc1	?	1.6%	-3.9%	-2.6%	.
CC1(C)C=Cc2cc3ccc(=O)oc3cc2O1	10.7µM*	?	?	?	14.1µM*
CC(OC(=O)c1cc(-c2cccnc2)nc2ccccc12)C(=O)Nc1ccc2ccccc2c1 (configuration not stated)	-1.9%	-1.6%	-0.4%	-6.9%	-1.1%
CC(=O)c1cccc(NC(=O)C(OC(=O)/C=C/c2ccc3c(c2)OCO3)c2ccccc2)c1 (configuration not stated)	13.5µM*	1.0%	7.1%	27.4%	0.3%
C=Cc1cccc(C)c1	.	.	.	.	-2.7%
COCCC(=O)Nc1c(-c2ccccc2)c2cc(Br)ccc2[nH]c1=O	2.2%	6.7%	-1.2%	-2.8%	.
COCCNC(=O)c1cc(-c2ccccc2)n(Cc2cc(C)no2)n1	-1.3%	0.8%	1.6%	-4.7%	.
Cc1cccc(-c2cc3c(nn2)-c2ccccc2C3=O)c1	0.757µM*	3.55µM*	2.24µM*	?	10µM*
COc1ccc(C(=O)c2oc3ccccc3c2N)cc1	10.7µM*	?	3.55µM*	9.2µM*	12.6µM*
Cc1nc(N)sc1C(=O)N/N=C/c1ccccc1[N+](=O)[O-]	-6.5%	2µM*	2.82µM*	15.1%	14.1µM*
O=C(/C=C/c1ccccc1)CC(=O)c1ccccc1O	15.1µM*	?	25.7%	?	.
SMILES	FLuc modulator	Rab9 prom act	NPC1 prom act	ELG1 genotox	SMN2 splice up
O=C1C2C3C=CC(CC3)C2C(=O)N1/N=C/c1ccc(O)cc1 (configuration not stated)	15.1µM*	25.5%	?	?	2.5%
COc1ccc(CC2S/C(=N/N=C/c3ccccc3O)NC2=O)cc1 (configuration not stated)	?	-2.2%	-2.5%	-8.2%	.
Cc1ccc(-c2nc(C=Nc3cccc(C)c3)c(O)o2)cc1	?	1.0%	5.8%	11.8%	-18.5%
COC(=O)c1nc2ccc(N3CCOCC3)cc2c(C)c1C(=O)OC	2.39µM*	2.82µM*	?	-2.5%	10µM*
Cc1cccc(/C=N/NC(=O)c2cc(-c3cccnc3)nc3ccccc23)c1	-2.7%	-1.0%	-6.8%	-3.7%	15.1%
COc1ccccc1C(=O)NC(=O)Nc1cccc(Cl)c1	2.69µM*	3.98µM*	?	?	.
Cc1ccccc1OCC(=O)NCC(c1ccc(Cl)cc1)N1CCOCC1 (configuration not stated)	-2.8%	.	.	.	.
CCOC(=O)c1ccc(NC(=S)NNC(=O)c2cc(-c3cccnc3)nc3ccccc23)cc1	21.3µM*	11.1%	3.8%	-16.7%	.
Cc1ccc(C)c(CN2C(=O)c3ccccc3S(=O)c3ccc(C(=O)N4CCN(c5ccccc5F)CC4)cc32)c1 (configuration not stated)	-2.0%	.	.	.	0.631µM*
COc1cccc(CCNC(=O)c2c(O)nc3cc(C)ccn3c2=O)c1	-2.2%	.	.	.	4.4%
O=c1[nH]c2ccc(NCc3ccc(-c4ccc(Br)cc4)o3)cc2[nH]1	-5.9%	.	.	.	.
CCOCC(=O)Nc1ccc(-c2cn3c(C)csc3n2)cc1	16.9µM*	.	.	.	.
O=C(O)CC[C@@H](C(=O)O)N1C(=O)[C@@H]2[C@@H]3CC[C@H](C3)[C@@H]2C1=O	.	.	.	.	-5.2%[9.22 µM]
S=C(NC1CCCCC1)NC1CCCCC1	.	.	.	.	12.9%
O=C(O)COc1ccc(/C=N/Nc2nc(Nc3ccccc3)nc(N3CCCCC3)n2)cc1	0.675µM*	0.2%	-4.0%	-1.9%	11.1%
CCOC(=O)c1c(C)oc2nc(C)nc(NCc3ccccc3Cl)c12	5.3%	.	.	.	.
O=C(CN1CCSC1=O)N1CCN(S(=O)(=O)c2ccccc2)CC1	.	-2.0%	1.3%	-2.8%	.
CCc1ccc(NC(=O)c2sc3nc4n(c(=O)c3c2C)CCC4)cc1	15.1µM*	?	27.8%	8.9%	.
Cc1ccc(-n2[nH]c(C)c(/C=N/Nc3ccc([N+](=O)[O-])cc3[N+](=O)[O-])c2=O)cc1C	13.5µM*	-17.1%	-3.0%	-13.3%	-72.6%
CCn1c(/C=C/c2c[nH]c3ccccc23)nc2ccccc2c1=O	5.36µM*	1.41µM*	1.58µM*	2.59µM*	.
CCc1cccc(NC(=O)c2cnc(SC)nc2-c2ccccc2)c1	-12.5%	.	.	.	.
CCN(C(=O)CSc1nc2ccc(Cl)cc2[nH]1)C1CCS(=O)(=O)C1 (configuration not stated)	.	.	.	0.9%	.
O=C(Nc1nnc(-c2cccs2)s1)C1CC1	-4.2%	5.01µM*	29.6%	?	?
Cc1ccc(-c2nnc(COc3cccc(-n4cnnn4)c3)o2)cc1	19µM*	12.5%	4.3%	8.1%	-9.9%
CCc1ccc(OCC(=O)N2c3ccccc3CCc3ccccc32)cc1	-2.1%	-0.6%	1.0%	-5.2%	.
SMILES	FLuc modulator	Rab9 prom act	NPC1 prom act	ELG1 genotox	SMN2 splice up
O=[N+]([O-])c1cccc(C2=NC(c3ccccc3)CO2)c1 (configuration not stated)	26.9µM*	?	?	?	1.5%
CCOc1ccc2nc(N3CCCC(C(=O)Nc4ccc(Br)c(C)c4)C3)sc2c1 (configuration not stated)	6.01µM*	.	.	.	23.9%
COc1ccc(-c2cc(C(F)(F)F)nc(SCC(=O)N3CCC(C)CC3)n2)cc1	-3.6%	.	.	.	1.5%
COc1ccc(NC(=O)COc2ccc(C)cc2)c([N+](=O)[O-])c1	?	?	2.82µM*	20.6µM*	0.2%
CC(C)c1ccc(C(=O)NC2=NCCS2)cc1	1.9µM*	0.398µM*	0.562µM*	1.64µM*	2µM*
N#Cc1nc(-c2cccs2)oc1NCC1CCCO1 (configuration not stated)	-14.3%	-0.9%	1.1%	5.6%	16.1%
Cc1cc(C(=O)CSc2nnc(-c3ccco3)o2)c(C)n1-c1ccc2c(c1)OCCO2	-15.5%	-10.1%	-3.2%	-1.2%	-71.3%
Cc1ccc(C(=O)NC(=S)NCc2ccco2)cc1	?	28.7%	20.0%	8.2%	14.2%
